Experimental data from PubChem BioAssay.
The source made the active and inactive calls.

Assay: resazurin metabolic signal in HepG2 cells – cell-based, resazurin fluorescence, 24 h, PK04 Diversity Set, profiling panel (AID 1172); also: test concentration not given here
Details: HepG2 viability, higher = more signal

Q: For C=CCC(OC(C)=O)[C@@H]1[C@@H](N(Cc2cccc3ccccc23)C(=O)c2cccc3ccccc23)c2cc(OCCCO)ccc2N1C(=O)Cc1ccc2ccccc2c1 (stereo partly specified), which z-score is on record?
A: The z-score was 0.414.

Q: Which z-score does the source give for CCCCNC(=O)c1ccc(C#C[Si](C)(C)C)c(OC(C)=O)c1 here?
A: Its z-score is -0.0319.

Q: Which z-score does the source give for CCOC(=O)C1=CC[C@@H](c2ccccc2Cl)N(S(=O)(=O)c2ccc(C)cc2)[C@H]1c1cccc(OC)c1 here?
A: The z-score was -0.18.

Q: For Cc1ccc(F)cc1S(=O)(=O)N[C@@H]1CCN(Cc2ccc3c(c2)OCO3)C1, which z-score is on record?
A: The z-score was -0.622.

Q: For C#CCN(C/C=C/c1ccccc1)[C@H](CO[Si](C)(C)C(C)(C)C)c1ccccc1, which z-score is on record?
A: The z-score was -0.355.

Q: With N[C@@H](Cc1ccccc1)Cn1cc(C2(O)CCCCC2)nn1 as the compound, how does the z-score read?
A: The z-score was -0.384.

Q: Which z-score does the source give for COCCOC(=O)N1C(=O)[C@@]2(c3cc(C#CCC(C(=O)OC)C(=O)OC)ccc31)[C@H](c1ccc(OCCO)cc1)N1[C@H](c3ccccc3)[C@H](c3ccccc3)OC(=O)[C@H]1[C@@H]2C(=O)N1CCCCCCC1 here?
A: Its z-score is -0.0464.

Q: With COc1ccc(NC(=O)O[C@H]2[C@H](OC(=O)Nc3ccc4c(c3)OCO4)[C@H](OC(=O)Nc3ccc4c(c3)OCO4)[C@@H](OC)O[C@@H]2CO)cc1 as the compound, how does the z-score read?
A: Its z-score is -0.637.

Q: Which z-score does the source give for COc1ccc(NN2C(C(O)c3cc(C(F)(F)F)cc(C(F)(F)F)c3)C=CC3C(=O)N(C4CCCCC4)C(=O)C32)cc1 (stereo unspecified) here?
A: The z-score was 0.392.

Q: Which z-score does the source give for COCCOC(=O)N1C(=O)[C@@]2(c3cc(C#Cc4ccc(OC)cc4)ccc31)[C@H](C(=O)Nc1nc3ccccc3s1)[C@H]1C(=O)O[C@H](c3ccccc3)[C@H](c3ccccc3)N1[C@@H]2c1ccccc1OCCO here?
A: The z-score was 1.17.

Q: Which z-score does the source give for C=C(COC)/C(=C/C[C@H](OC(=O)c1ccncc1)c1ccc(OCCO)cc1)c1cc(C(=O)OC)ccc1OC here?
A: The z-score was 0.672.

Q: With COc1ccc([Si](C)(C)[C@H]2[C@H](CCO)O[C@@]3(C(=O)N(Cc4ccccc4)c4ccc(N(C=O)c5ccccc5)cc43)[C@@H]2C)cc1 as the compound, how does the z-score read?
A: The z-score was 0.0056.

Q: Which z-score does the source give for C=CC[C@]1(C(=O)OC)N=C(c2ccc(OCCCO)cc2)O[C@H]1c1ccccc1N=[N+]=[N-] here?
A: The z-score was -0.344.

Q: For COc1ccccc1CN1C(=O)c2ccccc2[C@](Cc2ccccc2I)(C(=O)NCCCN(C)C)[C@@H]1c1ccc(CO)cc1, which z-score is on record?
A: Its z-score is -6.49.

Q: For CC1CC/C=C\[C@H]2OC34C=CCN(c5ccc(Cl)cc5)C(=O)[C@H]3N(CCCO)C(=O)[C@]4(C)C2C(=O)O1 (stereo partly specified), which z-score is on record?
A: The z-score was -1.08.

Q: Which z-score does the source give for CC[C@H](C)C(=O)O[C@H]1CC[C@]2(C)C3=C(CCC2C1(C)C)[C@]1(C)CC[C@H]([C@H](C)CCCC(C)C)[C@@]1(C)CC3 (stereo partly specified) here?
A: The z-score was 1.06.

Q: With CCOC(=O)C[C@H]1[C@H](OC(=O)c2cc3ccccc3oc2=O)[C@@H](NC(=O)C2CCCCC2)c2cc(OCCCO)ccc2N1C(=O)Cc1ccc(OC)cc1 as the compound, how does the z-score read?
A: Its z-score is -0.715.

Q: For CC(C)C(=C=CC[C@@H](O)c1cccc(OCCO)c1)CCO, which z-score is on record?
A: The z-score was 0.545.

Q: With C=C(COC)/C(=C/C[C@H](OC(=O)c1ccncc1)c1cccc(OCCO)c1)c1cnc2ccccc2c1 as the compound, how does the z-score read?
A: Its z-score is 0.123.

Q: Which z-score does the source give for CC(C)CNC(=O)[C@@H]1c2ccccc2C(=O)N(Cc2ccccc2)[C@H]1c1ccc(CO)cc1 here?
A: The z-score was 0.768.

Q: With C=C(COC)C(=O)CC[C@@H](OC(C)=O)c1ccc(OCCO)cc1 as the compound, how does the z-score read?
A: Its z-score is -0.487.

Q: Which z-score does the source give for CCCCC(=C=CC[C@H](O)c1ccc(OCCO)cc1)C[C@H](O)c1ccccn1 here?
A: The z-score was 0.325.

Q: For CC(C)c1ccc(NN2C(C(O)C(C)C)C=CC3C(=O)N(c4ccccc4)C(=O)C32)cc1 (stereo unspecified), which z-score is on record?
A: The z-score was -1.65.

Q: Which z-score does the source give for COCCOC(=O)N1C(=O)[C@@]2(c3cc(C#CC4=CCCCC4)ccc31)[C@H](C(=O)N1CCN(c3ncccn3)CC1)[C@H]1C(=O)O[C@H](c3ccccc3)[C@H](c3ccccc3)N1[C@@H]2c1ccccc1OCCO here?
A: Its z-score is 1.32.

Q: Which z-score does the source give for CC(C)C(=C=CC[C@@H](O)c1ccccc1OCCO)C[C@@H](O)c1cc(Cl)cc(Cl)c1O here?
A: The z-score was -0.563.

Q: With COc1ccc(C(O)C2C=CC3C(=O)N(C)C(=O)C3N2Nc2ccc([N+](=O)[O-])cc2[N+](=O)[O-])cc1OCc1ccccc1 (stereo unspecified) as the compound, how does the z-score read?
A: Its z-score is -0.448.

Assay: budding yeast growth changes without added modifier – OD600, strain BY4716, 24 h, basal condition, primary screen (AID 1173)
Details: S. cerevisiae BY4716 growth, OD600, 24 h; higher = more signal, called active from +8 up or from −8 down

Q: Which z-score does the source give for O=C1OCCC/C=C\[C@H]2OC34C=CCN(Cc5ccccc5)C(=O)[C@H]3N(CCCCCO)C(=O)[C@@H]4C12 (stereo partly specified) here?
A: Its z-score is -1.08 (inactive).

Q: Which z-score does the source give for CO[C@H]1O[C@H](CO)[C@@H](OC(=O)Nc2ccc(C(F)(F)F)cc2)[C@H](OC(=O)Nc2ccccc2-c2ccccc2)[C@H]1OC(=O)Nc1ccccc1-c1ccccc1 here?
A: The z-score was 1.39 (inactive).

Q: With COCCOC(=O)N1C(=O)[C@@]2(c3cc(C#CCCO)ccc31)[C@H](C(=O)N1CCN(c3ncccn3)CC1)[C@H]1C(=O)O[C@H](c3ccccc3)[C@H](c3ccccc3)N1[C@@H]2c1ccc(O)cc1 as the compound, how does the z-score read?
A: Its z-score is -0.142 (inactive).

Q: Which z-score does the source give for [N-]=[N+]=NCc1ccccc1[C@H]1OC(c2ccc(OCCCO)cc2)=N[C@@]1(Cc1ccccc1)C(=O)N1CCOCC1 here?
A: Its z-score is -2.25 (inactive).

Q: With C=CCC(OC(C)=O)[C@@H]1[C@@H](N(Cc2ccc(-c3ccccc3)cc2)C(=O)c2ccc(C)cc2)c2cc(OCCCO)ccc2N1C(=O)c1ccc2ccccc2c1 (stereo partly specified) as the compound, how does the z-score read?
A: Its z-score is -0.766 (inactive).

Q: Which z-score does the source give for CCCCC(O)C1C=CC2C(=O)N(C)C(=O)C2N1Nc1ccccc1 (stereo unspecified) here?
A: Its z-score is 0.216 (inactive).

Q: For COCCOC(=O)N1C(=O)[C@@]2(c3cc(C#CCC(C(=O)OC)C(=O)OC)ccc31)[C@H](C(=O)N1CCCCCCC1)[C@H]1C(=O)O[C@H](c3ccccc3)[C@H](c3ccccc3)N1[C@@H]2c1ccccc1OCCO, which z-score is on record?
A: The z-score was 0.63 (inactive).

Q: Which z-score does the source give for COC(=O)[C@@]1(Cc2ccccc2)[C@H]2c3cc(C(=O)N4CCCC4)n(Cc4ccc(C(F)(F)F)nc4)c3C[C@H]2CN1C(=O)c1ccccc1 here?
A: Its z-score is 1.18 (inactive).

Q: For CN1C(=O)[C@]2(CCS(=O)(=O)c3ccccc3)N=C(c3ccc(OCCCO)cc3)O[C@@H]2c2ccccc21, which z-score is on record?
A: Its z-score is 0.902 (inactive).

Q: With C=CCC(OC(C)=O)[C@@H]1[C@@H](N(Cc2cccc3ccccc23)C(=O)c2cccc3ccccc23)c2cc(OCCCO)ccc2N1C(=O)Cc1ccc2ccccc2c1 (stereo partly specified) as the compound, how does the z-score read?
A: The z-score was -0.599 (inactive).

Q: With CCCCNC(=O)c1ccc(C#C[Si](C)(C)C)c(OC(C)=O)c1 as the compound, how does the z-score read?
A: The z-score was -1.09 (inactive).

Q: Which z-score does the source give for CCOC(=O)C1=CC[C@@H](c2ccccc2Cl)N(S(=O)(=O)c2ccc(C)cc2)[C@H]1c1cccc(OC)c1 here?
A: Its z-score is 1.46 (inactive).

Q: For Cc1ccc(F)cc1S(=O)(=O)N[C@@H]1CCN(Cc2ccc3c(c2)OCO3)C1, which z-score is on record?
A: The z-score was -4.86 (inactive).

Q: With C#CCN(C/C=C/c1ccccc1)[C@H](CO[Si](C)(C)C(C)(C)C)c1ccccc1 as the compound, how does the z-score read?
A: Its z-score is 0.571 (inactive).

Q: For N[C@@H](Cc1ccccc1)Cn1cc(C2(O)CCCCC2)nn1, which z-score is on record?
A: The z-score was -0.125 (inactive).

Q: With COCCOC(=O)N1C(=O)[C@@]2(c3cc(C#CCC(C(=O)OC)C(=O)OC)ccc31)[C@H](c1ccc(OCCO)cc1)N1[C@H](c3ccccc3)[C@H](c3ccccc3)OC(=O)[C@H]1[C@@H]2C(=O)N1CCCCCCC1 as the compound, how does the z-score read?
A: Its z-score is 1.45 (inactive).

Q: With COc1ccc(NC(=O)O[C@H]2[C@H](OC(=O)Nc3ccc4c(c3)OCO4)[C@H](OC(=O)Nc3ccc4c(c3)OCO4)[C@@H](OC)O[C@@H]2CO)cc1 as the compound, how does the z-score read?
A: The z-score was 1.41 (inactive).

Q: Which z-score does the source give for COc1ccc(NN2C(C(O)c3cc(C(F)(F)F)cc(C(F)(F)F)c3)C=CC3C(=O)N(C4CCCCC4)C(=O)C32)cc1 (stereo unspecified) here?
A: The z-score was 0.275 (inactive).

Q: Which z-score does the source give for COCCOC(=O)N1C(=O)[C@@]2(c3cc(C#Cc4ccc(OC)cc4)ccc31)[C@H](C(=O)Nc1nc3ccccc3s1)[C@H]1C(=O)O[C@H](c3ccccc3)[C@H](c3ccccc3)N1[C@@H]2c1ccccc1OCCO here?
A: Its z-score is 0.86 (inactive).

Q: Which z-score does the source give for C=C(COC)/C(=C/C[C@H](OC(=O)c1ccncc1)c1ccc(OCCO)cc1)c1cc(C(=O)OC)ccc1OC here?
A: The z-score was 0.194 (inactive).

Q: Which z-score does the source give for COc1ccc([Si](C)(C)[C@H]2[C@H](CCO)O[C@@]3(C(=O)N(Cc4ccccc4)c4ccc(N(C=O)c5ccccc5)cc43)[C@@H]2C)cc1 here?
A: The z-score was 1.53 (inactive).

Q: With C=CC[C@]1(C(=O)OC)N=C(c2ccc(OCCCO)cc2)O[C@H]1c1ccccc1N=[N+]=[N-] as the compound, how does the z-score read?
A: The z-score was -0.352 (inactive).

Q: Which z-score does the source give for COc1ccccc1CN1C(=O)c2ccccc2[C@](Cc2ccccc2I)(C(=O)NCCCN(C)C)[C@@H]1c1ccc(CO)cc1 here?
A: The z-score was -10.3 (active).

Q: With CC1CC/C=C\[C@H]2OC34C=CCN(c5ccc(Cl)cc5)C(=O)[C@H]3N(CCCO)C(=O)[C@]4(C)C2C(=O)O1 (stereo partly specified) as the compound, how does the z-score read?
A: The z-score was 1.44 (inactive).

Q: For CC[C@H](C)C(=O)O[C@H]1CC[C@]2(C)C3=C(CCC2C1(C)C)[C@]1(C)CC[C@H]([C@H](C)CCCC(C)C)[C@@]1(C)CC3 (stereo partly specified), which z-score is on record?
A: The z-score was 0.31 (inactive).

Q: For CCOC(=O)C[C@H]1[C@H](OC(=O)c2cc3ccccc3oc2=O)[C@@H](NC(=O)C2CCCCC2)c2cc(OCCCO)ccc2N1C(=O)Cc1ccc(OC)cc1, which z-score is on record?
A: The z-score was 0.0323 (inactive).

Q: For CC(C)C(=C=CC[C@@H](O)c1cccc(OCCO)c1)CCO, which z-score is on record?
A: Its z-score is -1.15 (inactive).

Q: Which z-score does the source give for C=C(COC)/C(=C/C[C@H](OC(=O)c1ccncc1)c1cccc(OCCO)c1)c1cnc2ccccc2c1 here?
A: The z-score was 0.14 (inactive).

Q: Which z-score does the source give for CC(C)CNC(=O)[C@@H]1c2ccccc2C(=O)N(Cc2ccccc2)[C@H]1c1ccc(CO)cc1 here?
A: The z-score was -0.21 (inactive).

Q: For C=C(COC)C(=O)CC[C@@H](OC(C)=O)c1ccc(OCCO)cc1, which z-score is on record?
A: Its z-score is -0.997 (inactive).

Q: With CCCCC(=C=CC[C@H](O)c1ccc(OCCO)cc1)C[C@H](O)c1ccccn1 as the compound, how does the z-score read?
A: The z-score was -0.265 (inactive).

Q: For CC(C)c1ccc(NN2C(C(O)C(C)C)C=CC3C(=O)N(c4ccccc4)C(=O)C32)cc1 (stereo unspecified), which z-score is on record?
A: The z-score was -0.619 (inactive).

Q: For COCCOC(=O)N1C(=O)[C@@]2(c3cc(C#CC4=CCCCC4)ccc31)[C@H](C(=O)N1CCN(c3ncccn3)CC1)[C@H]1C(=O)O[C@H](c3ccccc3)[C@H](c3ccccc3)N1[C@@H]2c1ccccc1OCCO, which z-score is on record?
A: Its z-score is 1.23 (inactive).

Q: With CC(C)C(=C=CC[C@@H](O)c1ccccc1OCCO)C[C@@H](O)c1cc(Cl)cc(Cl)c1O as the compound, how does the z-score read?
A: Its z-score is -4.12 (inactive).

Q: With COc1ccc(C(O)C2C=CC3C(=O)N(C)C(=O)C3N2Nc2ccc([N+](=O)[O-])cc2[N+](=O)[O-])cc1OCc1ccccc1 (stereo unspecified) as the compound, how does the z-score read?
A: The z-score was 0.944 (inactive).
